Experiment [1] is described as follows: qHTS assay for identifying genotoxic compounds that show differential cytotoxicity against isogenic chicken DT40 cell lines with known DNA damage response pathways - Rev3 mutant cell line (AID 743014). Further: nearly all actives have a fitted effect of over 55% in size. Further: potency means the concentration at half of the fitted maximal effect.
Experiment [2] in a line: qHTS assay to identify small molecule antagonists of the androgen receptor (AR) signaling pathway - cell viability counter screen (AID 743033; further: nearly all actives have a fitted effect of over 45% in size; further: potency means the concentration at half of the fitted maximal effect).
For experiment [3], the target named is Androgen receptor (Homo sapiens) (UniProt P10275). As to the kind of experiment: qHTS assay to identify small molecule antagonists of the androgen receptor (AR) signaling pathway (AID 743035; active means well fitted inhibition curve with a large enough effect in the signal ratio in the repeat runs, not every such curve was filed as active; inconclusive means weak or mixed curves, or effect the other way; inactive means no such curve, though single readings can be large or run the other way; the % refers to the signal ratio; further: potency means the concentration at half of the fitted maximal effect). The method, boiled down: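 Antagonism is scored as loss of R1881-driven beta-lactamase reporter expression in HEK293 cells carrying the reporter under a UAS element, after 16 h co-treatment at 37C and a 2 h room-temperature FRET substrate read.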

Experiment [4] shares this target. Put plainly: qHTS assay to identify small molecule agonists of the androgen receptor (AR) signaling pathway using the MDA cell line (AID 743040; further: nearly all actives have a fitted effect of over 20% in size; further: potency means the concentration at half of the fitted maximal effect). The method, boiled down: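 Human breast carcinoma MDA-kb2 reporter cells (MMTV-luc, AR/GR elements) were treated for 16 h at 37C in 0% CO2 following a 5 h settling period. Signal was quantified by ONE-Glo luminescence.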

The nature of experiment [5]: qHTS assay to identify small molecule antagonists of the androgen receptor (AR) signaling pathway using the MDA cell line - cell viability counter screen (AID 743041; further: nearly all actives have a fitted effect of over 45% in size; further: potency means the concentration at half of the fitted maximal effect). The method, boiled down: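 Same-well cytotoxicity was assessed by CellTiter-Fluor in MDA-kb2 AR-luc cells after 16 h of compound treatment under R1881 agonism.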
Experiment [6] in a line: qHTS assay to identify small molecule antagonists of the thyroid receptor (TR) signaling pathway - cell viability counter screen (AID 743064). Further: nearly all actives have a fitted effect of over 50% in size. Further: potency means the concentration at half of the fitted maximal effect. The essentials: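 GH3.TRE-Luc rat pituitary cells dosed after 4 hr plating, co-stimulated with T3 at 1 nM final, incubated 23.5 h at 37 C. Viability measured in the same wells by CellTiter-Fluor fluorescence after 30 min further at 37 C.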

A short description of experiment [7]: qHTS assay to identify small molecule antagonists of the thyroid receptor (TR) signaling pathway (AID 743065). Further: nearly all actives have a fitted effect of over 55% in size. Further: potency means the concentration at half of the fitted maximal effect. The method, boiled down: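 GH3.TRE-Luc rat pituitary cells (two TREs driving luciferase) were dosed with compound, then stimulated with 1 nM T3 (final) for 23.5 h at 37 C. ONE-Glo luminescence was the read-out, with CellTiter-Fluor fluorescence as the cytotoxicity counter-screen.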

For experiment [8], the system named is thyroid hormone receptor (rat, GH3 cells). As to the kind of experiment: qHTS assay to identify small molecule agonists of the thyroid receptor (TR) signaling pathway (AID 743066; calls by dose curve; further: on the % scale 0 is the no-effect control and ±100 the full control effect).
The nature of experiment [9]: qHTS assay to identify small molecule antagonists of the estrogen receptor alpha (ER-alpha) signaling pathway - cell viability counter screen (AID 743074; calls by dose curve;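 further: HEK293 cells carrying ER-alpha-UAS-bla reporter stimulated with 17beta-estradiol; nearly all actives have a fitted effect of over 45% in size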; further: potency means the concentration at half of the fitted maximal effect).
Experiment [10] is described as follows: qHTS assay to identify small molecule antagonists of the estrogen receptor alpha (ER-alpha) signaling pathway using the BG1 cell line - cell viability counter screen (AID 743081).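 Further: compound given together with 17beta-estradiol as the ER stimulus; on the % scale 0 is the no-effect control and ±100 the full control effect; nearly all actives have a fitted effect of over 45% in size.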
A further experiment addresses Aromatase (Homo sapiens) (UniProt P11511). As to the kind of experiment: qHTS assay to identify aromatase inhibitors (AID 743083). Further: nearly all actives have a fitted effect of over 55% in size. Further: potency means the concentration at half of the fitted maximal effect.
Experiment [11] concerns the target Estrogen receptor (Homo sapiens) (UniProt P03372). As to the kind of experiment: qHTS assay to identify small molecule antagonists of the estrogen receptor alpha (ER-alpha) signaling pathway (AID 743069; active means well fitted curve in the direction sought with a large enough effect in the signal ratio in the repeat runs, not every such curve was filed as active; inconclusive means weak or mixed curves, or effect the other way; inactive means no such curve, though single readings can be large or run the other way; the % refers to the signal ratio; further: potency means the concentration at half of the fitted maximal effect). The method, boiled down:
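Reporter cells (ER-alpha-bla, HEK293 background) are conditioned overnight in stripped-serum medium (2% charcoal-stripped FBS). Compound and 17beta-estradiol exposure runs 18 hr at 37C, 5% CO2.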

Experiment [12] shares this target. As to the kind of experiment: qHTS assay to identify small molecule agonists of the estrogen receptor alpha (ER-alpha) signaling pathway (AID 743075; calls by dose curve;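 further: HEK293 GripTite cells with ER-alpha and UAS-driven beta-lactamase reporter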; further: potency means the concentration at half of the fitted maximal effect; on activation: on the % scale 0 is the no-effect control and ±100 the full control effect). To be noted: HEK293 ER-alpha-UAS-bla, beta-lactamase FRET ratio, 18 h; activation: at 70.1 µM (top of the series).
Experiment [13] is described as follows: qHTS assay to identify small molecule antagonists of the estrogen receptor alpha (ER-alpha) signaling pathway using the BG1 cell line (AID 743080; calls by dose curve;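 further: BG1 cells stimulated with 17beta-estradiol alongside compound; on the % scale 0 is the no-effect control and ±100 the full control effect; nearly all actives have a fitted effect of over 25% in size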). The method, boiled down:
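Endogenous full-length ER-alpha in BG1-Luc-4E2 cells drives a stably integrated 4×ERE luciferase gene; compounds were tested against 17beta-estradiol over 21.5 h, with luminescence and multiplexed viability fluorescence recorded.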

The nature of experiment [14]: qHTS assay for identifying genotoxic compounds that show differential cytotoxicity against isogenic chicken DT40 cell lines with known DNA damage response pathways - wild type cell line (AID 743012). Further: nearly all actives have a fitted effect of over 60% in size. Further: potency means the concentration at half of the fitted maximal effect. The method, boiled down:
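Cells (DT40 wild type, 300/well) are treated with DMSO-dissolved compounds after a ~0.5 h pre-incubation and kept 40 h at 37 C/5% CO2. Viability is then measured by CellTiter-Glo luminescence following 30 min at room temperature.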

For experiment [15], the target named is Androgen receptor (Homo sapiens) (UniProt P10275). As to the kind of experiment: qHTS assay to identify small molecule agonists of the androgen receptor (AR) signaling pathway (AID 743036; active means well fitted activation curve with a large enough effect in the signal ratio in the repeat runs, with a control signal flat, not every such curve was filed as active; inconclusive means weak or mixed curves, or effect the other way; inactive means no such curve, though single readings can be large or run the other way; the % refers to the signal ratio; further: on the % scale 0 is the no-effect control and ±100 the full control effect). The method, boiled down:
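AR-UAS-bla HEK293 cells, plated 4 h before dosing, were treated with compound for 16 h at 37C. beta-Lactamase reporter read after 2 h with LiveBLAzer B/G FRET substrate at room temperature.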

Experiment [16] shares this target. Put plainly: qHTS assay to identify small molecule antagonists of the androgen receptor (AR) signaling pathway using the MDA cell line (AID 743042; further: nearly all actives have a fitted effect of over 55% in size; further: potency means the concentration at half of the fitted maximal effect). The essentials: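 MDA-kb2 breast carcinoma cells carrying MMTV-luciferase (AR/GR responsive) were co-treated with compounds and the agonist R1881 for 16 h at 37C. Inhibition read as ONE-Glo luminescence; CellTiter-Fluor fluorescence measured in parallel for cytotoxicity.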

Experiment [17] concerns the target Estrogen receptor (Homo sapiens) (UniProt P03372). As to the kind of experiment: qHTS assay to identify small molecule agonists of the estrogen receptor alpha (ER-alpha) signaling pathway using the BG1 cell line (AID 743079). Further: nearly all actives have a fitted effect of over 20% in size. Further: potency means the concentration at half of the fitted maximal effect. On activation: on the % scale 0 is the no-effect control and ±100 the full control effect. To be noted: BG1Luc4E2 cells, ERE-luciferase agonist, 22 h.
Experiment [18] in a line: qHTS assay for identifying genotoxic compounds that show differential cytotoxicity against isogenic chicken DT40 cell lines with known DNA damage response pathways - Rad54/Ku70 mutant cell line (AID 743015). Further: potency means the concentration at half of the fitted maximal effect; nearly all actives have a fitted effect of over 60% in size.

SMILES strings stand for the structures. “And” between values parts separate entries of the source, which are not always exact repeats. Equal entries are not always repeated. More than one record can exist for a structure, and the calls need not agree. The source made the active and inactive calls. Unless noted, the call rests on the fitted dose curve; in most records, active means well fitted curve in the direction sought with a large enough effect in the repeat runs; inconclusive means weak or mixed curves; inactive means no such curve, though single readings can be large; an effect the other way counts as inactive or inconclusive.

Aromatase (Homo sapiens), sequence (P11511 whole entry, looked up): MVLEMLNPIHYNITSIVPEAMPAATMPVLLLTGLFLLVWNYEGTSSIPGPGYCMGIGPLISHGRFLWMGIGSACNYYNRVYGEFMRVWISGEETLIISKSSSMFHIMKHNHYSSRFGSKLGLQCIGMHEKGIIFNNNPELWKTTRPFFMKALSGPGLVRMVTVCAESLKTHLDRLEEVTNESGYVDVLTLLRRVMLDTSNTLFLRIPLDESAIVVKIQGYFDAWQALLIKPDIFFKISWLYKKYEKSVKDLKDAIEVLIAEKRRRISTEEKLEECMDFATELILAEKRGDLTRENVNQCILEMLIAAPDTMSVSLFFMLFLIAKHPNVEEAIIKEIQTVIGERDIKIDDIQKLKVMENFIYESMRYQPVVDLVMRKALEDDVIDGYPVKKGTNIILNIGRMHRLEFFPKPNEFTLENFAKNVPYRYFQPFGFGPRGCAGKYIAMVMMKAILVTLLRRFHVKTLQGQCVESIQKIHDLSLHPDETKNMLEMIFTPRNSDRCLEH
Androgen receptor (Homo sapiens), sequence (P10275 whole entry, looked up): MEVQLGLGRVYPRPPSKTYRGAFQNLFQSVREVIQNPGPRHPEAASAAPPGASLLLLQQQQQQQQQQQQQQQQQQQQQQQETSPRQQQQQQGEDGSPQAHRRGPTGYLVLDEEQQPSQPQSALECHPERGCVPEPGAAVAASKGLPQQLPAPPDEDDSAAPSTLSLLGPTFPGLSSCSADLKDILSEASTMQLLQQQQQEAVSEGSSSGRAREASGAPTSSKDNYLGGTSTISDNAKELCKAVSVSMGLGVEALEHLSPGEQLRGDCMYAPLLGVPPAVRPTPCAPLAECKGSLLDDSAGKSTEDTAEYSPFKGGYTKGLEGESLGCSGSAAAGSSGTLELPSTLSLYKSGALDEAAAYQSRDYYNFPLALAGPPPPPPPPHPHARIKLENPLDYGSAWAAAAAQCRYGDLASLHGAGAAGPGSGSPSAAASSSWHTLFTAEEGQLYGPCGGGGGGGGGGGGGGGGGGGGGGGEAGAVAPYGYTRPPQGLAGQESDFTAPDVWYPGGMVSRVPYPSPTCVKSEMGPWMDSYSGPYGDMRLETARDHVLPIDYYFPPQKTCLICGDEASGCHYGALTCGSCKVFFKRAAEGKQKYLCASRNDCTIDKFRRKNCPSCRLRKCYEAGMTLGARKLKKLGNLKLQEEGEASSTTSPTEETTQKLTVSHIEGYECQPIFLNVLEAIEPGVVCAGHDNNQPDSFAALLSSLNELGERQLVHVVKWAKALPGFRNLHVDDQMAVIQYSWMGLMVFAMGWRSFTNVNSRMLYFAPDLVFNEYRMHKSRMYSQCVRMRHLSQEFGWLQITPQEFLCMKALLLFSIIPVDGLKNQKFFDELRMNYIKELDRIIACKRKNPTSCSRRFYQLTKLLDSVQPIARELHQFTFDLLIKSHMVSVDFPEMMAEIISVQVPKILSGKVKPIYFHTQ
Estrogen receptor (Homo sapiens), sequence (P03372 whole entry, looked up): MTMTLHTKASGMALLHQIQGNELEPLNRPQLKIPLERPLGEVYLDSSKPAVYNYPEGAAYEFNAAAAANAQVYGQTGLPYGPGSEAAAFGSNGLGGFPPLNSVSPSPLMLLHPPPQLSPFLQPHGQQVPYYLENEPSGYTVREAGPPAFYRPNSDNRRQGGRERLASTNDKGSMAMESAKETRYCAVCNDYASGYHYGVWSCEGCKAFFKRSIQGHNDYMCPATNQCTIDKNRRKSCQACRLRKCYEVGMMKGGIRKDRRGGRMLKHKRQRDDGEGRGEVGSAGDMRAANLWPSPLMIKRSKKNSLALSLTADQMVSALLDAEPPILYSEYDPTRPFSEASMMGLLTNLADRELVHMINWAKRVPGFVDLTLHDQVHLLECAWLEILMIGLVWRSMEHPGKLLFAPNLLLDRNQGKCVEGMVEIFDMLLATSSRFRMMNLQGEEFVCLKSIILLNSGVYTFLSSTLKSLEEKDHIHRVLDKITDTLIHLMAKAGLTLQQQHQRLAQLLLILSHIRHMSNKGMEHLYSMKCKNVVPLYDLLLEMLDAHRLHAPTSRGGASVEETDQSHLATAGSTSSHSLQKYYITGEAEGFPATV

For the compound `CCCCN(CCCC)c1ccc(C(=O)c2ccccc2C(=O)O)c(O)c1`, the Potency entry in experiment [1], in experiment [2], in experiment [4], in [5], in experiment [8] and in [10] was “inactive” in each case. Moreover, the Potency entry with Aromatase (Homo sapiens) was “inactive”. For the same compound, the Potency in [3] was 39.3 µM (active); in [6] it was 55 µM (active); in experiment [7] it was 55 µM (active); in [9], 49.4 µM (active).

In the case of `CCCCC(CC)COP(=O)(O)OCC(CC)CCCC` (stereo not drawn), the Potency entry in [1], in experiment [2], in [5], in experiment [8], in experiment [12] and in experiment [13] was “inactive” throughout. Moreover, the Potency result (in experiment [10]; in the experiment with Aromatase (Homo sapiens)) was “inactive” each time. In addition, the Potency in [6] was 27.4 µM (active); in experiment [7], 61.3 µM (active); in experiment [11] it was 4.36 µM [inconclusive] (active); in [9], 39 µM (active).

Take `CCCCCCOC(=O)c1ccc(O)cc1`: the Potency in [14] was 21.7 µM (active) and inactive; in experiment [1], 48.6 µM (active); in experiment [12], 49 µM [inconclusive] (active) and 24.5 µM [inconclusive] (active); in [17], 5.45 µM (active) and 17.2 µM (active). Besides, the Potency result in experiment [2], in experiment [15], in experiment [4], in experiment [5], in [16] and in experiment [6] was “inactive” each time. The Potency result in experiment [7], in experiment [8], in experiment [9] and in experiment [10] was “inactive” each time.

For the compound `CCCC(=O)OC[C@@H](OC(=O)CCC)[C@@H](OC(=O)CCC)[C@H](Cn1c2nc(=O)[nH]c(=O)c-2nc2cc(C)c(C)cc21)OC(=O)CCC`, the Potency is 11.9 µM (active) in [14]; 13.3 µM (active) in experiment [1]; 10.6 µM (active) in experiment [18]; 5.31 µM (active) in experiment [4]; 23.7 µM (active) in experiment [16]; 21.1 µM (active) in [7]. Also, the Potency result (in experiment [2]; in [3]; in [8]; in experiment [9]; in [12]; with Aromatase (Homo sapiens)) was “inactive” each time.

For the compound `Cc1cc(O)c(Cl)c(C)c1Cl`, the Potency was 24.3 µM (active) in experiment [14]; 24.3 µM (active) in experiment [1]; 17.2 µM (active) in [18]; 27.5 µM (active) in [2]; 54.5 µM (active) in [16]; 17.2 µM (active) in experiment [6]. For the same compound, the Potency is 24.3 µM (active) in experiment [7] and 48.6 µM (active) in the experiment with Aromatase (Homo sapiens). Also, the Potency entry in experiment [4], in experiment [8], in experiment [12] and in [10] was “inactive” in each case.

Consider `COc1ccc(-c2ccc3cc(C(=O)O)ccc3c2)cc1C12CC3CC(CC(C3)C1)C2`, for which the Potency result in [14], in experiment [1], in experiment [2], in experiment [5], in experiment [8] and in [9] was “inactive” throughout. Further, the Potency entry in experiment [12] and in experiment [10] was “inactive” each time. For the same compound, the Potency in experiment [6] was 1.68 µM (active); in [7], 1.33 µM (active); in [11], 7.56 µM [inconclusive] (active). Besides, in experiment [17] (at 70.3 µM (top of the series)), the activation was -4.61% (inactive).

In the case of `c1cc(C(c2ccc(OCC3CO3)cc2)c2ccc(OCC3CO3)cc2)ccc1OCC1CO1` (stereo not drawn), the Potency is 0.969 µM (active) in experiment [1]; 13.7 µM (active) in experiment [18]; 17.2 µM (active) in experiment [6]; 12.2 µM (active) in [7]; 68.6 µM (active) with Aromatase (Homo sapiens). The Potency entry in experiment [4], in [5], in experiment [9], in experiment [12], in [13] and in [10] was “inactive” throughout.

In the case of `CC[C@H](c1ccc(O)cc1)[C@@H](CC)c1ccc(O)cc1`, the Potency in [14] is 12.2 µM (active); in [1] it was 10.1 µM (active) and 13.7 µM (active); in experiment [18] it was 19.3 µM (active); in experiment [3] it was 8.11 µM (active) and 21.9 µM (active); in [16] it was “inactive and 54.5 µM (active)”; in experiment [6], 30.6 µM (active). Moreover, the Potency was 19.3 µM (active) in experiment [7]; 0.2 nM [inconclusive] (active) in experiment [12]; “inactive and 27.3 µM (active)” with Aromatase (Homo sapiens). Also, the Potency entry in experiment [2], in experiment [15], in [4], in experiment [5], in experiment [8] and in experiment [11] was “inactive” throughout. Besides, the Potency result in [9] and in [10] was “inactive” each time. For the same compound, the results for the activation in [12], in experiment [17] (at 32.5 µM (top of the series)) and in [17] (at 70.3 µM (top of the series)) were 38.2% [inconclusive] (active), 58.6% (active) and -55.2% (active), respectively.

In the case of `C=C(C)C(=O)OCC(O)COc1ccc(C(C)(C)c2ccc(OCC(O)COC(=O)C(=C)C)cc2)cc1` (stereo not drawn), the Potency in experiment [1] was 6.86 µM (active); in experiment [18] it was 6.86 µM (active); in [2] it was 24.5 µM (active); in [5], 21.7 µM (active); in [7] it was 61.1 µM (active); in experiment [9], 43.6 µM (active). For the same compound, the Potency with Aromatase (Homo sapiens) is 30.6 µM (active). In addition, the Potency result in [8] and in experiment [12] was “inactive” each time.

The record behind these values is PubChem BioAssay (Tox21).
